Test results reported in PubChem BioAssay (NCI).
About 83,000 compounds went through this panel and 20% of them were active in at least one assay; those are over-represented in the sample as a whole.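 Testing used 96-well plates and a 48-hour single-concentration exposure. Example: -40 means 40% of the starting cells died.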 Unmarked numbers belong to inactive results. Active and inactive are the calls of the source. How the source made its calls: active means growth percent below 10; inactive means the rest.

How the values were obtained:
Test in all cases: NCI-60 one-dose screen, 48 h (100 = growth as untreated, 0 = no growth, -100 = all killed)
T-47D breast = conditions: 10 µM
BT-549 breast = conditions: 10 µM unless noted
MDA-MB-435 melanoma = conditions: 10 µM unless noted
SW-620 colon = conditions: 10 µM unless noted
MCF7 breast = conditions: 10 µM unless noted
HCT-116 colon = conditions: 10 µM unless noted
HCC-2998 colon = conditions: 10 µM unless noted
KM12 colon = conditions: 10 µM unless noted

Compound	growth (T-47D breast)	growth (BT-549 breast)	growth (MDA-MB-435 melanoma)	growth (SW-620 colon)	growth (MCF7 breast)	growth (HCT-116 colon)	growth (HCC-2998 colon)	growth (KM12 colon)
O=[N+]([O-])c1ccc(O)c2ncccc12	30.4%	55.2%	43.8%	32.6%	35.2%	17.1%	51.6%	35.5%
Cl.Fc1c[c-]c(-c2ccccn2)c(F)c1.[Pt].c1ccc([PH+](CC[PH+](c2ccccc2)c2ccccc2)c2ccccc2)cc1	-65.2% (active)	-69.2% (active)	-91.9% (active)	-88.8% (active)	-74.7% (active)	-90.4% (active)	-82.9% (active)	-89.1% (active)
Clc1ccc(C2=Nc3cccc4cccc(c34)N2)cc1Cl	42.2%	74.2%	114%	99%	50.2%	93%	104%	99.9%
COC(=O)c1c2c(c(C)[n+]([O-])c1C)C(=O)C=C(NCc1ccc(F)cc1)C2=O	-41.1% (active)	-91.3% (active)	-93.1% (active)	-9.71% (active)	-60.6% (active)	0.358% (active)	-40.2% (active)	1.23% (active)
Cc1cc(Cl)c2c(Cl)ccc(Cl)c2n1	103%	100%	102%	114%	99.3%	100%	116%	108%
O=C(O)CCN1CCN(c2cccc(Cl)c2)CC1	98.3%	104%	93.1%	107%	86.1%	102%	114%	114%
Cc1ccc(-c2c3c(N)c4c(nc3nc3c2c(C)nn3-c2ccccc2)CCCC4)cc1	92.6%	109%	96.4%	97.1%	94.2%	90.2%	107%	105%
COc1cc(C2C3=C(COC3=O)N(CCO)c3cc4c(cc32)OCO4)cc(OC)c1O (centres undefined)	35.3%	59.9%	-39.6% (active)	14.8%	19.6%	16.7%	28.4%	20.9%
O=C1NC(=O)C2(CCCC2C(=O)O)N1 (centres undefined)	106%	102%	105%	108%	96.2%	98.4%	100%	113%
COc1ccc2c(c1)c(=O)oc1c(C)c(OCC(C)=O)ccc12	104%	102%	89.4%	101%	101%	104%	98.1%	96.6%
Cc1ccc2nc(NC(=O)CSC(=S)N3CCN(C)CC3)sc2c1	105%	97.4%	101%	106%	93%	97.2%		111%
COc1ccc(-c2cc(=O)oc3c4c(ccc23)OCN(Cc2ccc(F)cc2)C4)cc1	62.8%	66%	59.6%	66.2%	48.8%	39.6%		79.4%
O=C1C(OCCOc2ccccc2)=C(OCCOc2ccccc2)C(=O)c2ccccc21	78.2%	27.4%	75.8%	45.1%	64%	26%		57.8%
O=[N+]([O-])c1ccc2nc(N/N=C/c3ccc(O)cc3)sc2c1	35.1%	28.6%	47.7%	63.7%	57.9%	23.3%		33.4%
CC(C)OC1=C(Cl)C(=O)c2ccccc2C1=O	-24.6% (active)	59.7%	97.3%	56.6%	73.2%	39.4%		41.2%
COC(=O)CCC(=O)c1ccccc1	102%	107%	96.9%	106%	96.1%	108%		110%
CCC(=O)Nc1nnc(Cc2ccc(OC)c(OC)c2)s1	-18.7% (active)	-66.8% (active)	-52% (active)	33.8%	15.1%	-68.2% (active)		36.3%
O=C1OCC2=C1C(c1ccc3c(c1)OCO3)CC(=O)N2c1cccc(Cl)c1 (centres undefined)	103%	126%	100%	105%	86.7%	114%		101%
COCCOC1=C(Cl)C(=O)c2ccccc2C1=O	-49% (active)	-23% (active)	4.68% (active)	-3.69% (active)	15.4%	-13.5% (active)		-41.7% (active)
COc1ccc(-c2nn(-c3ccc(NC(=O)c4ccc(Cl)c(Cl)c4)cc3)cc2-c2ccncc2)cc1Cl	64.9%	42.8%	54.3%	32.1%	31.5%	23.2%		5.24% (active)
COc1cccc(OC(=O)c2ccccc2)c1OC(=O)c1ccccc1	80.2%	83.4%	-16.4% (active)	40.1%	47.4%	51.3%		45.2%
Cc1nc2nc(C(F)(F)F)[nH]c2nc1C	104%	100%	112%	114%	95.2%	101%		105%
CCOc1ccc(/C=N\N2CCCCCC2)cc1OCC	99.1%	96.2%	53.2%	114%	96%	99.5%		103%
O=C(COc1cccc(/C=C2\COc3ccccc3C2=O)c1)c1ccccc1	75.3%	45.5%	43.1%	-81.7% (active)	7.63% (active)	3.67% (active)		31.6%
Cc1ccc(S(=O)(=O)c2ccc3[nH]c(=O)[nH]c(=O)c3c2)cc1	90.9%	92.4%	116%	105%	91.5%	90.9%		106%
N#CC1=C(N)Oc2cc(N)ccc2C1c1ccc(F)cc1 (centres undefined)	96.6%	69.2%	-21.9% (active)	46.8%	64.1%	78.4%		49.7%
CC(C)NCC(O)COc1ccc(CCOCC2CC2)cc1 (centres undefined)	103%	116%	103%	102%	107%	106%		113%
